# Reference: PubChem BioAssay (NCATS)
# Results filed as inconclusive are left out. This is one part of the list. A call without a number means that no potency is given here. Calls of active or inactive are those of the source. Unless noted, the call rests on the fitted dose curve; in most records, active means well fitted curve in the direction sought with a large enough effect; inconclusive means small, poorly fitted or top-dose-only effect, or another doubt; inactive means no such curve, though single readings can be large; an effect the other way counts as inactive or inconclusive.
# Assays:
# [1] = qHTS for differential inhibitors of proliferation of Plasmodium falciparum line D10 (AID 1877); settings: series mostly up to 28.7 µM;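 further: parasites grown with compound for 72 h before DNA staining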; further: potency means the concentration at half of the fitted maximal effect
# [2] = qHTS for differential inhibitors of proliferation of Plasmodium falciparum line Dd2 (AID 1882); settings: Potency: Plasmodium falciparum Dd2 proliferation inhibition; series mostly up to 28.7 µM; further: nearly all actives have a fitted effect of over 65% in size; further: potency means the concentration at half of the fitted maximal effect
# How it was run: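 Dd2-infected erythrocytes (0.3% parasitemia, 2.5% hematocrit final) incubated with compound 72 h at 37 C, 5% CO2; lysed with saponin/Triton buffer containing SYBR Green I, incubated overnight in the dark, then read by fluorescence (485/535 nm). Normalized to 0.29 uM artemisinin and DMSO.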
# [3] = qHTS for differential inhibitors of proliferation of Plasmodium falciparum line W2 (AID 1883); settings: Potency: Plasmodium falciparum W2 proliferation inhibition; series mostly up to 28.7 µM;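 further: parasites grown with compound for 72 h before lysis and staining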; further: potency means the concentration at half of the fitted maximal effect
# [4] = qHTS for differential inhibitors of proliferation of Plasmodium falciparum line HB3 (AID 1886); settings: Potency: Plasmodium falciparum HB3 proliferation inhibition; series mostly up to 28.7 µM;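 further: parasites grown with compound for 72 h before SYBR Green readout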; further: potency means the concentration at half of the fitted maximal effect
# [5] = qHTS Assay for Modulators of Human Peripheral Myelin Protein 22 (PMP22) Expression/Activity (AID 1967; active means well fitted curve in the direction sought with a large enough effect in the signal ratio; the % refers to the signal ratio); settings: Cell-based PMP22 reporter, dual-color luciferase ratio, 0% = compound-free control cells, mouse Pmp22 promoter in mouse Schwann cells; series mostly up to 115 µM
# How it was run: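 Quantitative HTS in a mouse Schwann cell line expressing dual click beetle luciferases: Pmp22 promoter (green) and control EF-alpha promoter (red). After 24h treatment, corrected green/red signal ratio gave %Activity relative to untreated cells.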
# [6] = biological target: ATP-dependent DNA helicase Q1 (Homo sapiens) (UniProt P46063); assay: qHTS Validation Assay for Inhibitors of RecQ-Like Dna Helicase 1 (RECQ1) (AID 2353); settings: recombinant RECQ1 helicase DNA unwinding assay; series mostly up to 25.6 µM
# How it was run: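 50 nM RECQ1T1 preincubated 15 min with compound in Tris pH 8.0 buffer with MgCl2, DTT, Tween-20 and 2.5 ug/ml poly(dI-dC); started with 200 nM TAMRA/BHQ-2 forked duplex and 2 mM ATP. Unwinding read as fluorescence (525/598 nm), two reads 2 h apart.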
# [7] = biological target: Ferritin light chain (Equus caballus) (UniProt P02791); assay: qHTS Validation Assay for Identification of Novel General Anesthetics (AID 2323); settings: horse apoferritin, anesthetic-site fluorescent probe displacement; series mostly up to 76.9 µM
# How it was run: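 Apoferritin from horse spleen (10 uM) was mixed with 1-aminoanthracene at 50% saturation in PBS, then compounds were added. After 10 min at room temperature, fluorescence was read (ex 380 nm, em 535 nm) and normalized to free-probe and complex controls.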
# [8] = biological target: RecQ-like DNA helicase BLM (Homo sapiens) (UniProt P54132); assay: qHTS Validation Assay for Inhibitors of Bloom's syndrome helicase (BLM) (AID 2364); settings: BLM helicase DNA unwinding, fluorescence, in vitro; series mostly up to 57.1 µM
# How it was run: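 50 nM BLM preincubated 15 min at room temperature with compound in pH 8.0 Tris buffer containing 2.5 ug/ml poly(dI-dC); started with 200 nM TAMRA/BHQ-2 forked duplex and 2 mM ATP (final). Unwinding read as TAMRA fluorescence increase, two reads 2 h apart.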
# [9] = biological target: Endonuclease 4 (Escherichia coli (strain K12)) (UniProt P0A6C1); assay: Counterscreen for APE1 Inhibitors: qHTS Assay for Inhibitors of Endonuclease IV (AID 2565); settings: E. coli Endo IV, fluorogenic AP-site DNA cleavage; series mostly up to 57.1 µM
# How it was run: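 E. coli EndoIV at 2 nM final, preincubated 15 min at room temperature with compound, then 50 nM TAMRA/BHQ-2 THF abasic-site duplex added. Buffer: 50 mM Tris-HCl pH 7.5, 50 mM NaCl, 2 mM MgCl2, 1 mM DTT, 0.01% Tween-20. Kinetic fluorescence increase, third minus first read.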
# Chain of RecQ-like DNA helicase BLM (Homo sapiens) (P54132 whole entry, looked up): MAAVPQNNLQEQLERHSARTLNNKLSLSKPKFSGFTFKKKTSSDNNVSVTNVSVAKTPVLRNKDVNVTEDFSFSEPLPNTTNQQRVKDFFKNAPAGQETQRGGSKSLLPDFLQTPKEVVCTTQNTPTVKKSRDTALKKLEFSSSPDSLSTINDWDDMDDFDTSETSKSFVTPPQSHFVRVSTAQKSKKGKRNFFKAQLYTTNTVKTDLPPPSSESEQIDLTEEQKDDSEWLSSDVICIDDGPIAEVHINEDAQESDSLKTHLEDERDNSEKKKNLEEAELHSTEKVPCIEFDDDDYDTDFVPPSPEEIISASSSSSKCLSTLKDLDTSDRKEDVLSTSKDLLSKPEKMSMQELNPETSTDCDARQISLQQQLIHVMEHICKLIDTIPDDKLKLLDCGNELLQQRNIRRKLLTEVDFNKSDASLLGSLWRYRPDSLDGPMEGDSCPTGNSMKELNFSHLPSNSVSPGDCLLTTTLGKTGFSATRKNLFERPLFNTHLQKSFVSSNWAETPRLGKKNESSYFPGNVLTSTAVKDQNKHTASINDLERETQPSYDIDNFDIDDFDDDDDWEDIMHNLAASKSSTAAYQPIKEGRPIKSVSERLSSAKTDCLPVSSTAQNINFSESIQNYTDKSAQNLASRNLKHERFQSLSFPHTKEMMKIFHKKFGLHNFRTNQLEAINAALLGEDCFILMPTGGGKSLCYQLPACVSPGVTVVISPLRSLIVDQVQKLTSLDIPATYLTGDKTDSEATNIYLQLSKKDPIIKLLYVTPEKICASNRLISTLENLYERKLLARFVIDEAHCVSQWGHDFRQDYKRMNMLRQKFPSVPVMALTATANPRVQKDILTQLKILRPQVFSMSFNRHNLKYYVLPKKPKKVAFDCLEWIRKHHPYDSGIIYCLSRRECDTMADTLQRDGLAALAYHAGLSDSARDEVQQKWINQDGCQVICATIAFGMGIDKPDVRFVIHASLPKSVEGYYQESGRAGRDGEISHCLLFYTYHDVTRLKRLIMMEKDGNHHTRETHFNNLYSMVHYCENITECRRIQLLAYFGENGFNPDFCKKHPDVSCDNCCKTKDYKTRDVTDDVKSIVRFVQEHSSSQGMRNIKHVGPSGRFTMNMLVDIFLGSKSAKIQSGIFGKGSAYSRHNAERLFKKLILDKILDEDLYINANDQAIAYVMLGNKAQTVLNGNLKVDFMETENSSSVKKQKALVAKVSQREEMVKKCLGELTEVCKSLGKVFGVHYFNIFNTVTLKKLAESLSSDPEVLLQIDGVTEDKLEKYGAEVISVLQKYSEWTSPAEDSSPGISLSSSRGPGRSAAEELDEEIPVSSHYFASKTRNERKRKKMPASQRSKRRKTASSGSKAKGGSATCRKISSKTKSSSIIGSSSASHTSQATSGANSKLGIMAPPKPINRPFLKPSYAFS
# Chain of ATP-dependent DNA helicase Q1 (Homo sapiens) (P46063 whole entry, looked up): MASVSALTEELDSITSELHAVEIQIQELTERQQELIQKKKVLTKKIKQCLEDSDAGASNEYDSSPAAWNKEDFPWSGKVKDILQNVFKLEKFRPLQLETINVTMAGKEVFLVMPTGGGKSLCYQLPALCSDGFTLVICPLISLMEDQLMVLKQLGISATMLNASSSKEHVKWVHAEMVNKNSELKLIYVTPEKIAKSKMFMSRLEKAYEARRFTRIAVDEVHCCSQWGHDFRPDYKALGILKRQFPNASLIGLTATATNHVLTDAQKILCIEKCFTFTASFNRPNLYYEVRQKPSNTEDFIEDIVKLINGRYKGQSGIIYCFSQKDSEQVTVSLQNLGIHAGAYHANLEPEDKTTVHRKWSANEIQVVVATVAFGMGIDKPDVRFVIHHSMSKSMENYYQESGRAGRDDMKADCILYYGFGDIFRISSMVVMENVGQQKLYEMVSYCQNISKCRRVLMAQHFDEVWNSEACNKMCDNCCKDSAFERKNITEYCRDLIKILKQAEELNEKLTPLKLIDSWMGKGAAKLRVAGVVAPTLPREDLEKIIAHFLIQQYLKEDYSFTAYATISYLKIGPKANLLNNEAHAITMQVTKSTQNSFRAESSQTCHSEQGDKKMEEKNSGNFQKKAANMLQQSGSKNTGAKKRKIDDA
# Chain of Ferritin light chain (Equus caballus) (P02791 2-175 limits assumed): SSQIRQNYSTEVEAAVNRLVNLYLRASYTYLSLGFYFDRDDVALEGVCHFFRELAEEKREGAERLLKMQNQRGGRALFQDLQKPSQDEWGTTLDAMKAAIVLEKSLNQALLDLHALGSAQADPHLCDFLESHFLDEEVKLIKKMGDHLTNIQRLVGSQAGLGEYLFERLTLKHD
SMILES,Potency [1],Potency [2],Potency [3],Potency [4],outcome [5],Potency [6],Potency [7],Potency [8],outcome [9]
N#CC(=C(\N)Sc1ccccc1N)/C(C#N)=C(/N)Sc1ccccc1N,2 µM (active),7.08 µM (active),2.82 µM (active),4.47 µM (active),inactive,inactive,,,
CSC(N)=NCCC[C@H](N)C(=O)O,inactive,inactive,inactive,inactive,inactive,inactive,inactive,inactive,
CC(=O)C(C)=O,inactive,inactive,inactive,inactive,inactive,inactive,inactive,inactive,
CC1=C(C(=O)O)N2C(=O)[C@@H](NC(=O)C(N)C3=CCC=CC3)[C@H]2SC1 (some centres undefined),inactive,inactive,inactive,inactive,,inactive,inactive,,
CC(=O)N[C@@H](Cc1c[nH]c2ccccc12)C(=O)OCc1cc(C(F)(F)F)cc(C(F)(F)F)c1,inactive,inactive,inactive,inactive,inactive,inactive,,,
CC(C)C[C@H](NC(=O)[C@H](O)[C@H](N)Cc1ccccc1)C(=O)O,inactive,inactive,inactive,inactive,,inactive,inactive,,
N=C(N)c1ccc(N)cc1,inactive,inactive,14.1 µM (active),inactive,inactive,,inactive,inactive,
O=C(O)c1ccccc1Nc1ccccc1,inactive,inactive,inactive,inactive,,inactive,inactive,,
O=c1ccn([C@@H]2O[C@H](COP(=O)(O)OP(=O)(O)O)[C@@H](O)[C@H]2O)c(=O)[nH]1,inactive,inactive,inactive,inactive,,,inactive,,
CCCCCCCCCCCCCCSCC(=O)O,inactive,inactive,inactive,inactive,inactive,inactive,,,
COc1ccc(CCN(C)CCc2ccc(OC)c(OC)c2)cc1OC,inactive,inactive,14.1 µM (active),inactive,,inactive,inactive,,
CCCCCCCCCCCCCCCCCCOC[C@H](COP(=O)([O-])OCC[N+](C)(C)C)OC,inactive,inactive,inactive,inactive,inactive,inactive,,,
CSC(=N)N,inactive,inactive,inactive,inactive,inactive,inactive,,,
CCC1(O)CC2CN(CCc3c([nH]c4ccccc34)[C@@](C(=O)OC)(c3cc4c(cc3OC)N(C=O)C3[C@]45CCN4CC=C[C@@](CC)([C@@H](OC(C)=O)[C@]3(O)C(=O)OC)[C@H]45)C2)C1 (some centres undefined),0.224 µM (active),0.1 µM (active),0.0501 µM (active),1.78 µM (active),,,inactive,,
CCn1c(=O)[nH]c2cc(Cl)c(Cl)cc21,inactive,inactive,inactive,inactive,,inactive,inactive,,
C=CCN1CCc2cc(O)c(O)cc2C(c2ccccc2)C1 (centres undefined),11.2 µM (active),12.6 µM (active),7.94 µM (active),11.2 µM (active),,,inactive,,

SMILES,Potency [1],Potency [2],Potency [3],Potency [4],outcome [5],Potency [6],Potency [7],Potency [8],outcome [9]
NC(N)=N[C@@H](CCC(=O)O)C(=O)O,inactive,inactive,inactive,inactive,,inactive,inactive,,
NC1CCN(O)C1=O (centres undefined),inactive,inactive,inactive,inactive,inactive,inactive,inactive,inactive,inactive
CC1CCN=C(N)S1 (centres undefined),inactive,inactive,11.2 µM (active),inactive,,inactive,inactive,,
CN[C@H](CC(=O)O)C(=O)O,inactive,inactive,inactive,inactive,inactive,inactive,inactive,inactive,
NC1C=CC=C(C(=O)O)C1 (centres undefined),inactive,inactive,inactive,inactive,,inactive,inactive,,
COc1ccccc1N1CCN(CCCCNC(=O)c2ccc3ccccc3c2)CC1,10 µM (active),10 µM (active),2.51 µM (active),5.01 µM (active),,inactive,,inactive,
CCCCCCN(CCCCCC)C(=O)Cc1c(-c2ccc(F)cc2)[nH]c2ccccc12,12.6 µM (active),10 µM (active),3.55 µM (active),7.08 µM (active),,inactive,,,
O[Si](CCCN1CCCCC1)(c1ccc(F)cc1)C1CCCCC1 (centres undefined),0.0282 µM (active),0.141 µM (active),0.0631 µM (active),0.0708 µM (active),,inactive,,,
COc1ccccc1N1CCN(CCCCN2C(=O)c3ccccc3C2=O)CC1,inactive,inactive,3.55 µM (active),,inactive,inactive,inactive,inactive,
CCCCCCCCCC(=O)NC(CN1CCOCC1)[C@H](O)c1ccccc1 (some centres undefined),12.6 µM (active),2.24 µM (active),1.58 µM (active),8.91 µM (active),,inactive,,,
COc1ccc2c(c1)c(CC(=O)O)c(C)n2Cc1ccc(Cl)cc1,14.1 µM (active),inactive,8.91 µM (active),14.1 µM (active),,inactive,inactive,inactive,
Nn1nnc2ccccc21,12.6 µM (active),inactive,17.8 µM (active),,inactive,inactive,inactive,inactive,
O=c1cc(O)cc(/C=C/c2ccc(O)c(O)c2)o1,11.2 µM (active),inactive,11.2 µM (active),11.2 µM (active),,inactive,inactive,,
COC(=O)C(N)Cc1ccc(Cl)cc1 (centres undefined),inactive,inactive,inactive,inactive,,inactive,inactive,inactive,
NCC(O)C1CCCCCCC1 (centres undefined),inactive,8.91 µM (active),3.16 µM (active),inactive,,inactive,inactive,,
